Experimental data as given in PubChem BioAssay (Tox21).
“And” between values parts separate entries of the source, which are not always exact repeats. Identical values can stand only once. Records with an inconclusive call do not appear. Where a call stands in place of a potency, no number is given. The source made the active and inactive calls. Calls come from the whole dose curve; as a rule, active = well fitted cell-killing curve with a large enough effect in the repeat runs; inconclusive = weak or mixed curves, or effect the other way; inactive = no such curve, though single readings can be large or run the other way.

Assay: Caspase-3/7 induction in CHO-K1 cells by small molecules, qHTS cell viability counter screen (AID 1346979); note: nearly all actives have a fitted effect of over 35% in size
Conditions: CellTiter-Fluor fluorescence, 17 h; series mostly up to 92.4 µM
Source text: National Center for Advancing Translational Sciences [NCATS]
NIH Chemical Genomics Center [NCGC]
U.S. Environmental Protection Agency [EPA]
National Institutes of Environmental Health Sciences [NIEHS]
National Toxicology Program [NTP]
U.S. Food and Drug Administration [FDA]
Apoptosis is a process of programmed cell death and plays a central role in the development of multicellular organisms. It is a highly regulated process and induces cell death by activating caspases, which are the members of cysteine aspartic acid-specific protease (caspase) family. Caspases involved in apoptosis are classified by their mechanism of action as initiator caspases (caspase-2, -8, -9 and -10) and executioner caspases (caspase-3, -6, and -7). Inhibition of apoptosis results in number of cancers, autoimmune diseases, inflammatory diseases and viral infection. To identify small molecule compounds that induce apoptosis, a homogeneous, luminescent Caspase-Glo 3/7 assay was used. Wild type CHO-K1 cells were used to screen Tox21 libraries for identifying caspase-3/7 activity inducers. Also cytotoxicity of the compounds was tested in parallel by measuring the cell viability using CellTiter-Fluor assay system in the same wells.
Tox21 Assay Protocol Summary:
CHO-K1 cells were dispensed at 1,500 per well in 5uL of culture medium into white solid bottom 1536-well plates (Corning Life Sciences, Corning, NY) using a Multidrop Combi (Thermo Scientific, Waltham, MA) dispenser. The assay plates were incubated at 37 C and 5% CO2 for 5hr, and then 23nL of compounds dissolved in DMSO and positive control were transferred using a Pintool station (Wako, San Diego, CA). The assay plates were incubated at 37C and 5% CO2 for 17hr. For cytotoxicity read, after 16hr incubation at 37C, 1uL CellTiter-Fluor reagent (Promega Corporation, Madison, WI) was added to each well of the assay plates using Flying Reagent Dispenser (FRD, Aurora Discovery, San Diego, CA). After 1hr incubation at 37C and 5% CO2, the fluorescence signal was quantified using a ViewLux plate reader (PerkinElmer, Shelton, CT).
Potency is the fitted concentration of half-maximal effect.

Compound	Potency	activity change, negative = cytotoxicity
C(COCC1CO1)OCC1CO1 (stereo not given)	inactive	
CC(C)C(C)(N)C#N (stereo not given)	inactive	
COC[C@@H](NC(C)=O)C(=O)NCc1ccccc1	inactive	
O=C(O)C(Br)(Br)Br	inactive	
O=C(O)C(Cl)Br (stereo not given)	inactive	
C=CC(=O)OCCN(C)C	inactive	
CCCN1CCC[C@@H]2Cc3nc(N)ncc3C[C@H]21	inactive	
COc1ccc(C=O)cc1O	inactive	
O=C(NC(O)C(Cl)(Cl)Cl)NC(O)C(Cl)(Cl)Cl (stereo not given)	inactive	
C=C(Cl)CSC(=S)N(CC)CC	inactive	
CCN(CC)C1CCCCC1	inactive	
CC[C@H](O)C(C[C@H](C)N(C)C)(c1ccccc1)c1ccccc1	inactive	
C[C@H]1CCCC(=O)CCC/C=C/c2cc(O)cc(O)c2C(=O)O1	46.8 µM (active) and 22.4 µM (active)	
O=c1[nH]c2ccccc2n1C1CCNCC1	inactive	
C#CCOC(=O)/C=C(C)/C=C/CC(C)CCCC(C)C (stereo not given)	inactive	
CCOC(=O)C(SP(=S)(OC)OC)c1ccccc1 (stereo not given)	inactive	
N=C(N)[Se]	inactive	
c1ccc2c(c1)CCNC2	inactive	
CS(=O)(=O)c1ccc(C(=O)C2C(=O)CCCC2=O)c(Cl)c1COCC(F)(F)F	inactive	
CCOC(=O)CCl	inactive	

Compound	Potency	activity change, negative = cytotoxicity
CC#Cc1cc(C)nc(Nc2ccccc2)n1	inactive	
C=CCC1(C(C)CC)C(=O)NC(=O)NC1=O (stereo not given)	inactive	
C=CC=O	inactive	
CC(C)(C)C(=O)C(Cl)Cl	inactive	
CC(=O)OCC1=C(C(=O)O)N2C(=O)[C@@H](N)[C@H]2SC1		0.401% [at 19 µM] (inactive)
O=C1C2CC=CCC2C(=O)N1SC(Cl)(Cl)Cl (stereo not given)	68.3 µM (active) and 12 µM (active)	
CCOC1Oc2ccc(OS(C)(=O)=O)cc2C1(C)C (stereo not given)	inactive	
ClC1=C(Cl)C2(Cl)C(CBr)CC1(Cl)C2(Cl)Cl (stereo not given)	inactive	
C[C@H](N)C(=O)c1ccccc1	inactive	
CCN1CCCC1CNC(=O)C(O)(c1ccccc1)c1ccccc1 (stereo not given)	inactive	
O=C(Cl)CCl	inactive	
O=C(Cl)c1ccccc1	inactive	
O=P(O)(O)c1ccccc1	inactive	
O=[N+]([O-])c1cccc(CCl)c1	inactive	
O=S1(=O)OCCO1	inactive	
CC(C)(C)NC[C@H](O)c1ccc(O)cc1Cl	inactive	
S=C=S	inactive	
CCCCCCCCBr	inactive	
CC(O)CCl (stereo not given)	inactive	
NNC(N)=O	inactive	
